From PubChem
A selection: hits, their analogues and other compounds. The true share with any hit is near 17%.
ClpP mod: qHTS Assay for Activators of ClpP; ATP-dependent Clp protease proteolytic subunit (Bacillus subtilis (strain 168)), P80244; purified B. subtilis ClpP, FRET peptide cleavage, 20 min; AID 651965, 2013; hit rate 1.9% among 340,000; Potency, µM (top dose mostly 57.5 µM); active = well fitted falling curve with a large enough effect; inconclusive = small, poorly fitted or top-dose-only effect; inactive = no such curve, though single readings can be large or run the other way; also: the source files actives as falling curves though it sought activators and does not explain the sign; nearly all actives have a fitted effect of over 65% in size
Target sequence (P80244 whole entry, looked up): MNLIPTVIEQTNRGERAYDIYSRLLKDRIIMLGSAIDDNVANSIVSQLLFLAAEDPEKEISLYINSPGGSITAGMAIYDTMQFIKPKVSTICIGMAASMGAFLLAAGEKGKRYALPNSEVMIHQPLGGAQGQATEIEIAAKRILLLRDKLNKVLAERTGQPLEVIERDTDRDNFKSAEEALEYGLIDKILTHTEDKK
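Buffer: 100 mM Tris/HCl pH8, 100 mM KCl, 0.05% low protease BSA, 2.5% glycerol, 0.01% Tween-20. ClpP 10 microg/mL final; 20 min RT; delta FRET normalized to ADEP and DMSO controls.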
DT40 TDP1 no CPT: qHTS for Inhibitors of human tyrosyl-DNA phosphodiesterase 1 (TDP1): qHTS in cells in absence of CPT. DT40 Tdp1-/- hTDP1 cells, no CPT, ATP luminescence, 48 h. Potency, µM (series often up to 46.2 µM), hits mostly inhibitors. hit rate 15% among 420,000; also: nearly all actives have a fitted effect of over 55% in size
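A cellular qHTS used chicken DT40 cells lacking endogenous Tdp1 but carrying stably transfected human TDP1. Compounds were applied without camptothecin, and cell growth kinetics were judged by ATP-dependent luminescence after ≥48 hr.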
TDP1 cell CPT: DT40-hTDP1 cell growth loss with CPT; Potency, µM (titrated, usually from 46.2 µM), most hits filed as inhibitors; chicken DT40 Tdp1-/-;hTDP1 cells + 20 nM CPT, ATP luminescence, 48 h; hit rate 12% among 420,000; also: nearly all actives have a fitted effect of over 55% in size
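Cell growth measured by CellTiter-Glo luminescence after a minimum 48 h, 37 C compound exposure with 20 nM CPT in Tdp1-knockout DT40 cells stably expressing hTDP1, seeded 400/well; qHTS titration format.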
TDP1 block: inhibitors of human tyrosyl-DNA phosphodiesterase TDP1; recombinant TDP1, AlphaScreen DNA substrate cleavage; Potency, µM (titrated, usually from 130 µM), usual class: inhibitors; hit rate 0.28% among 350,000; AID 485290; also: nearly all actives have a fitted effect of over 40% in size
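AlphaScreen read-out: signal falls as enzyme removes the 3' tyrosine-FITC from a 5'-biotinylated DNA oligo (15 nM, 5 min, RT). Enzyme was E. coli-made recombinant Tdp1 at 1 nM, exposed to compound for 15 min beforehand; beads 10 ug/ml, 10 min.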
Hits are given with their value; . = inactive; ? = inconclusive; / = no result shown. Unless noted, calls follow the shape of the dose curve; as a rule, active = well fitted curve in the direction sought with a large enough effect; inconclusive = small, poorly fitted or top-dose-only effect, or another doubt; inactive = no such curve, though single readings can be large; an effect the other way counts as inactive or inconclusive.

SMILES | ClpP mod | DT40 TDP1 no CPT | TDP1 cell CPT | TDP1 block
CNC(=O)C(=O)NCC1CCCN1S(=O)(=O)c1cccs1 (centres undefined) | / | . | . | /
COc1ccc(-c2nc3cc(C)ccn3c2NCC2CCCO2)cc1OC (centres undefined) | . | . | . | /
CCOc1ccccc1OCC(=O)Nc1cccc(S(=O)(=O)N2CCCCCC2)c1 | . | ? | ? | .
CCOC(=O)c1ccc(N2C(=O)Cc3cc(OCC)c(OCC)cc3C2c2ccccc2)cc1 (centres undefined) | . | 13µM | 15µM | /
COC(=O)c1ccccc1NC(=O)CSc1nc2ccccc2nc1Cc1ccc(F)cc1 | . | . | . | .
O=C(CN1CCCC1)NC(c1ccccc1)c1ccccc1 | . | 16µM | 21µM | /
O=C1CC(N2CCC(c3nc4ccccc4o3)CC2)C(=O)N1 (centres undefined) | . | . | . | .
CCC(=O)Nc1cccc(-c2cn3ccccc3n2)c1 | 10µM | . | . | .
CCOCCCNC(=O)c1cc(=O)[nH]c2ccc(S(=O)(=O)N3CCCC3)cc12 | . | . | . | .
O=C(N/N=C/C(Cl)=C/c1ccc([N+](=O)[O-])cc1)C(=O)Nc1ccc(C(=O)O)cc1 | . | 20.6µM | 14.6µM | .
CC(=O)NC(C)(c1ccccc1)c1nc(-c2csc3ccccc23)cs1 (centres undefined) | . | 16.4µM | 20.6µM | /
COCCNCC(=O)N1c2ccccc2Sc2ccccc21 | . | . | . | .
CC1(C2(O)CCCCC2)NCCc2ccccc21 (centres undefined) | / | ? | . | .
CC(=O)N1c2ccccc2C(=O)C1N1CCN(c2ccc(F)cc2)CC1 (centres undefined) | . | 15µM | ? | .
Cc1cccc(C)c1NC(=O)c1csc2c1CCCC2 | . | 5.17µM | 3.66µM | .
OCC1(Cc2cccc(C(F)(F)F)c2)CCN(Cc2cc3ccccc3o2)CC1 | / | 16µM | ? | .
Cc1ccn2c(NC(=O)c3cccc(Cl)c3)c(-c3ccccc3)nc2c1 | . | 23µM | ? | .
O=[N+]([O-])c1ccc(Cl)c2c1C1C=CCC1C(c1ccccn1)N2 (centres undefined) | / | ? | 18µM | .
C[N+]1(CC(=O)c2ccc(Cl)cc2)CCOCC1 | . | . | . | /
Cc1cc(C)cc(OC(=O)c2cc(-c3ccc4c(c3)OCCO4)on2)c1 | 32µM | . | . | .
COc1ccc2[nH]c3c(c2c1)CCN1C(=O)C(CC(=O)NC(C)(C)C)C[C@H](C(=O)N(C(C)C)C(C)C)[C@@]31C (some centres undefined) | . | ? | ? | .
CCC(=O)OCC(=O)C1(OC(=O)CC)C(C)CC2C3C(Cl)CC4=CC(=O)C=C[C@@]4(C)C3C(O)C[C@@]21C (some centres undefined) | / | . | . | .
Cc1cc(C)nc(NC(=NCCc2c[nH]c3ccccc23)NC(=O)Nc2cccc([N+](=O)[O-])c2)n1 | . | 7.31µM | 13µM | .
COc1ccc(N2CCN(CCCNC(=O)c3cc4sccc4n3C)CC2)cc1 | . | ? | . | .
COc1ccccc1CCc1nnc(CCC(=O)NCCC2CCCCO2)o1 (centres undefined) | . | . | . | /
SMILES | ClpP mod | DT40 TDP1 no CPT | TDP1 cell CPT | TDP1 block
CN(CC(=O)Nc1ccccc1C(F)(F)F)C(=O)c1cc(Cl)nc2ccccc12 | . | . | . | .
CCN(CC)CCCN(C(=O)c1ccc(Br)cc1)c1nc(-c2ccc(OC)cc2)cs1 | / | ? | . | /
COC(=O)c1ccc2nc(-c3ccc(OC)c(OC)c3)c(Cc3ccsc3)n2c1 | . | 23µM | 16µM | /
Cc1ccc(S(=O)(=O)N2CCN(c3nc(-c4cscn4)nc4ccccc34)CC2)cc1 | . | ? | ? | .
Cc1ccc(Cc2c(-c3ccc(Br)cc3)nc3cc(C)ccn23)cc1 | . | 20.6µM | 23.1µM | /
CO/N=C\CC(=O)Nc1ccc(F)cc1 | . | . | . | .
CCOC(=O)C1CCN(C/C=C/c2ccccc2[N+](=O)[O-])CC1 | . | . | . | /
CC(C)Sc1nc2c(c(=O)[nH]c(=O)n2C)n1Cc1ccc(Cl)cc1 | . | 26µM | ? | .
Cc1cc(=O)c2c(C)ccc(C)c2[nH]1 | . | 9.2µM | ? | /
Cc1ccc(Sc2nc(-c3ccccc3)nnc2C(F)(F)F)cc1 | . | 21µM | 21µM | .
C=CCc1ccc(OCCCNCc2ccccc2)c(OC)c1 | . | ? | ? | /
CC1/C=C/C=C/C=C/C=C/C=C/C=C/C=C/C(OC2OC(C)C(O)C(N)C2O)CC2O[C@@](O)(CC(O)CC(O)C(O)CCC(O)CC(O)CC(=O)OC(C)[C@H](C)C1O)CC(O)C2C(=O)O (some centres undefined) | / | . | . | ?
CC1(C(=O)NCc2ccc(Cl)cc2)CCN1C(=O)Cc1ccc(Cl)cc1Cl (centres undefined) | . | ? | 18µM | /
COc1ccc(Br)cc1/C=N/NC(=O)C(c1ccncc1)N1CCOCC1 (centres undefined) | . | 23.1µM | ? | .
Nc1cc2c3ccccc3ccc2c2ccccc12 | . | ? | ? | /
CN(C)c1ccc(/C=C(\C#N)C(=O)Nc2nc3c(s2)CCN(Cc2ccccc2)C3)cc1 | . | ? | ? | .
COC(=O)c1ccc(Sc2ccc(C)cc2)c(N)c1 | 28µM | . | ? | .
CN1CCN(CC(=O)Nc2cccc(S(=O)(=O)N(C)c3ccccc3)c2)CC1 | . | ? | . | .
C=C[C@@]1(C)C[C@H](OC(=O)CSC(C)(C)CNC(=O)[C@@H](N)C(C)C)[C@@]2(C)C(C)CC[C@@]3(CCC(=O)[C@@H]32)[C@H](C)[C@H]1O (some centres undefined) | . | 0.079µM | 0.11µM | /
Cn1c(NC(=O)C[n+]2cc(-c3ccc(Cl)c(Cl)c3)n3c2CCC3)cc(=O)n(C)c1=O | . | ? | . | .
CC(=O)c1cccc(NC(=O)c2ccccc2OCc2ccc(F)cc2)c1 | / | . | . | .
CCCn1c2c(c(O)c(C(=O)Nc3nccs3)c1=O)CCCC2 | . | ? | . | .
Cc1ccccc1NC(=S)NC(=O)/C=C/c1ccco1 | . | . | . | .
CC(C)CCCC(C)C1CCC2C3CC=C4CC(=O)CC[C@@]4(C)C3CC[C@@]12C (some centres undefined) | / | . | . | .
COc1cc(O)c2c(c1)O[C@H](c1ccccc1)CC2=O | / | / | / | .
SMILES | ClpP mod | DT40 TDP1 no CPT | TDP1 cell CPT | TDP1 block
Cc1c(Cl)cccc1NC(=O)c1oc2ccc(S(=O)(=O)N3CCCCCC3)cc2c1C | . | 8.2µM | ? | .
CCOc1ccc(NC(=S)NC(=O)c2ccco2)cc1 | . | 29µM | . | /
COc1cc(Cn2c(-c3ccc(O)c(OC)c3)nc3ccccc32)ccc1O | / | ? | . | .
COc1cccc(-c2cc(NC(C)=O)c3ncc(-c4ccc(OC)c(OC)c4)n3c2)c1 | . | 21µM | ? | /
O=S(=O)(NCC(c1ccccc1)N1CCc2ccccc21)c1ccc(Cl)cc1 (centres undefined) | . | ? | ? | .
CCC1(C)CC2(CCCN(CCC(O)(c3ccccc3)c3ccccc3)C2)CCO1 (centres undefined) | . | 15µM | ? | /
O=C(O)Cn1c(-c2cccs2)cc2cc(Cl)ccc21 | . | . | . | .
Cc1ccc2c(c1)-c1c(c(C(=O)N3CCN(c4cc(Cl)ccc4C)CC3)nn1C)CS2 | . | 18µM | ? | .
Cc1ccn2c(=O)nc(SCC(=O)NCCc3ccccc3)nc2c1 | . | . | . | /
